Experimental data as given in the supplement of paper PMC10849652.
Of roughly 7,900 targets only a part is listed; those with a hit were picked by preference. About 0.6% of all pairs of compound and target were hits.

Columns and labels:
Assay in all cases: log2 fold change, soluble protein after heating vs DMSO (PISA); higher = thermal stabilisation; K562 cells, 10 uM, 30 min; active = over 0.2 and 3.5 SD of the protein, either way, in both replicates (recomputed)
[1] = compound: CS(=O)(=O)c1ccc(-c2cnc(N)c(C(=O)Nc3ccccc3)n2)cc1
Method in brief: (§1)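 K562 cells (2×10^6 cells/mL) were treated with 10 μM compound for 30 min, and aliquots were heated for 3 min over 48°C-58°C. Pooled aliquots were extracted in PBS with 0.5% NP-40 at 4°C, and the supernatant after 21,000xg for 90 min was measured by TMTpro 16plex LC-MS/MS with channel sums equalised. Reported thermal stability, relative to control samples and from duplicates, is a log2 fold change.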

[2] = compound: C[C@@H](Oc1cc(-c2cnn(C3CCNCC3)c2)cnc1N)c1c(Cl)ccc(F)c1Cl [crizotinib]
Method in brief: as §1

[3] = compound: C[C@@H]1COCCN1C2=NC(=NC(=C2)C3(CC3)S(=O)(=O)C)C4=C5C=CNC5=CC=C4
Method in brief: as §1

[4] = compound: C[C@H](C1=CC=C(C=C1)C(=O)NC2=C3C=CNC3=NC=C2)N
Method in brief: as §1

[5] = compound: C[C@H](Nc1ncnc2nc[nH]c12)c1cc2cccc(Cl)c2c(=O)n1-c1ccccc1 [duvelisib]
Method in brief: as §1

[6] = compound: Cc1cc(Nc2cc(CN3CCOCC3)c3nc(C)c(Cc4ccc(Cl)cc4F)n3n2)n[nH]1 [gandotinib]
Method in brief: as §1

[7] = compound: Cc1cc(Nc2cc(N3CCN(C)CC3)nc(Sc3ccc(NC(=O)C4CC4)cc3)n2)n[nH]1 [tozasertib]
Method in brief: as §1

[8] = compound: Cc1cc(SCc2sc(-c3ccc(C(F)(F)F)cc3)nc2C)ccc1OCC(=O)O
Method in brief: as §1

[9] = compound: Cc1ccc(-n2nc(C(C)(C)C)cc2NC(=O)Nc2ccc(OCCN3CCOCC3)c3ccccc23)cc1 [doramapimod]
Method in brief: as §1

[10] = compound: Cc1ccc(C(=O)N(CCCN)[C@@H](c2nc3cc(Cl)ccc3c(=O)n2Cc2ccccc2)C(C)C)cc1 [ispinesib]
Method in brief: as §1

[11] = compound: Cc1ccc(NC(=O)c2ccc(CN3CC[C@H](N(C)C)C3)c(C(F)(F)F)c2)cc1Nc1nccc(-c2cncnc2)n1 [bafetinib]
Method in brief: as §1

[12] = compound: Cc1cccc(CC(=O)N2CCc3c2ccc(-c2cn(C)c4ncnc(N)c24)c3F)n1
Method in brief: as §1

[13] = compound: Cc1cn(-c2cc(NC(=O)c3ccc(C)c(Nc4nccc(-c5cccnc5)n4)c3)cc(C(F)(F)F)c2)cn1 [nilotinib]
Method in brief: as §1

[14] = compound: Cc1nc(Nc2n[nH]c3c2CN(C(=O)N[C@H](CN(C)C)c2ccccc2)C3(C)C)c2sccc2n1
Method in brief: as §1

[15] = compound: Cc1nc(Nc2ncc(C(=O)Nc3c(C)cccc3Cl)s2)cc(N2CCN(CCO)CC2)n1 [dasatinib]
Method in brief: as §1

[16] = compound: Cc1ncc(-c2ccnc(Nc3ccc(S(C)(=O)=O)cc3)n2)n1C(C)C
Method in brief: as §1

[17] = compound: Cn1cc(-c2ccc3c(c2)CCN3C(=O)Cc2cccc(C(F)(F)F)c2)c2c(N)ncnc21
Method in brief: as §1

[18] = compound: Cn1cc(-c2ccc3nnc(C(F)(F)c4ccc5ncccc5c4)n3n2)cn1
Method in brief: as §1

[19] = compound: Cn1cncc1[C@@](N)(c1ccc(Cl)cc1)c1ccc2c(c1)c(-c1cccc(Cl)c1)cc(=O)n2C [tipifarnib]
Method in brief: as §1

[20] = compound: FC(F)(F)c1ccc(/C=C/c2nc(COc3ccc(CCCCn4ccnn4)cc3)co2)cc1 [mubritinib]
Method in brief: as §1

Measured: log2 fold change

ALG3 (UniProt Q92685)
UniProt Q92685, sequence (Q92685 whole entry, looked up): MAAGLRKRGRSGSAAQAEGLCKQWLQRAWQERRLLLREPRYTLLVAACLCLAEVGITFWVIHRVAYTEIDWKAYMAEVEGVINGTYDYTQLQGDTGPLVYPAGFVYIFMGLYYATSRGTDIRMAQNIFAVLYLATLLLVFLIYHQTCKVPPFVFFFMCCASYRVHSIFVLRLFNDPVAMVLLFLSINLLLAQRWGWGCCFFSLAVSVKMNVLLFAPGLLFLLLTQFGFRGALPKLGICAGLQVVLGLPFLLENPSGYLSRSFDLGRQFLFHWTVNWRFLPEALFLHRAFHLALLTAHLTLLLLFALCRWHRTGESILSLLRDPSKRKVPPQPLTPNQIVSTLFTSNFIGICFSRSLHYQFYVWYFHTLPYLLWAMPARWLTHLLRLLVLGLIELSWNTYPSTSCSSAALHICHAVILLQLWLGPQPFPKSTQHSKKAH
inactive: [1] -0.067 | [2] 0.087 | [3] 0.001 | [4] -0.077 | [5] 0.057 | [6] -0.107 | [7] -0.019 | [8] 0.049 | [9] 0.006 | [10] -0.086 | [11] -0.047 | [12] 0.075 | [13] 0.002 | [14] 0.021 | [15] 0.031 | [16] 0.017 | [17] -0.065 | [18] 0.013 | [19] -0.062 | [20] 0.006

BAP1 (UniProt Q92560)
UniProt Q92560, sequence (Q92560 whole entry, looked up): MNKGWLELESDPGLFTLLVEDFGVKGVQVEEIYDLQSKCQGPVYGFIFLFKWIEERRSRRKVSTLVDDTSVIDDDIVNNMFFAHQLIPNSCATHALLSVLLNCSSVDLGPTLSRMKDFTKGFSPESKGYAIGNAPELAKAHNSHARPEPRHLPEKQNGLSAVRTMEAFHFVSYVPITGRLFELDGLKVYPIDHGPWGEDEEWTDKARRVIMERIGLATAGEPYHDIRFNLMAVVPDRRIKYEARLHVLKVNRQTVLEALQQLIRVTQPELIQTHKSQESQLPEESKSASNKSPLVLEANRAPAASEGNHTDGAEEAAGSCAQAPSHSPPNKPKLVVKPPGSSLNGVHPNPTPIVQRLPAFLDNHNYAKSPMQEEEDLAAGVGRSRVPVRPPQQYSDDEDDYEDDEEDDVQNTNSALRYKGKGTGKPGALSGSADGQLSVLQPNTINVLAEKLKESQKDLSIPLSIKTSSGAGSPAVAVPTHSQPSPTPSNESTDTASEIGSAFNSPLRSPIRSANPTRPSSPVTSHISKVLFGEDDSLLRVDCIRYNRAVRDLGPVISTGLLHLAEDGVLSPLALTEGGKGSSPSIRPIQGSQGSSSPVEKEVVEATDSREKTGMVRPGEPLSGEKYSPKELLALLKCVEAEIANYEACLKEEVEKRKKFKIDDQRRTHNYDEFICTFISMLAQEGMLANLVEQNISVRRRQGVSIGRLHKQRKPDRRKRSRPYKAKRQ
inactive: [1] 0.07 | [2] -0.078 | [3] 0 | [4] 0.126 | [5] -0.089 | [6] 0.076 | [7] 0.079 | [8] 0.085 | [9] 0.112 | [10] -0.043 | [11] 0.252 | [12] -0.071 | [13] 0.007 | [14] 0.053 | [15] -0.031 | [16] 0.006 | [17] -0.086 | [18] -0.064 | [19] 0.076 | [20] -0.201

BRK1 isoform 2 (UniProt Q8WUW1)
UniProt Q8WUW1, sequence (Q8WUW1 whole entry, looked up): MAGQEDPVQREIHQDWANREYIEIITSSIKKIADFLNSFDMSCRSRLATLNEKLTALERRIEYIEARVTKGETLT
inactive: [1] -0.004 | [2] 0.029 | [3] 0.11 | [4] -0.276 | [5] 0.086 | [6] -0.024 | [7] -0.047 | [8] -0.035 | [9] -0.041 | [10] 0.18 | [11] -0.043 | [12] 0.007 | [13] 0.02 | [14] -0.051 | [15] 0.054 | [16] -0.051 | [17] 0.047 | [18] 0.186 | [19] -0.049 | [20] 0.002

AP2A1 (UniProt O95782)
active: [4] -0.237
inactive: [1] -0.011 | [2] -0.127 | [3] -0.006 | [5] -0.015 | [6] 0.01 | [7] -0.126 | [8] 0.02 | [9] 0.039 | [10] 0.081 | [11] 0.052 | [12] 0.024 | [13] -0.008 | [14] -0.008 | [15] 0.045 | [16] -0.079 | [17] -0.007 | [18] -0.066 | [19] -0.051 | [20] -0.011

ADAM15 (UniProt Q13444)
UniProt Q13444, sequence (Q13444 whole entry, looked up): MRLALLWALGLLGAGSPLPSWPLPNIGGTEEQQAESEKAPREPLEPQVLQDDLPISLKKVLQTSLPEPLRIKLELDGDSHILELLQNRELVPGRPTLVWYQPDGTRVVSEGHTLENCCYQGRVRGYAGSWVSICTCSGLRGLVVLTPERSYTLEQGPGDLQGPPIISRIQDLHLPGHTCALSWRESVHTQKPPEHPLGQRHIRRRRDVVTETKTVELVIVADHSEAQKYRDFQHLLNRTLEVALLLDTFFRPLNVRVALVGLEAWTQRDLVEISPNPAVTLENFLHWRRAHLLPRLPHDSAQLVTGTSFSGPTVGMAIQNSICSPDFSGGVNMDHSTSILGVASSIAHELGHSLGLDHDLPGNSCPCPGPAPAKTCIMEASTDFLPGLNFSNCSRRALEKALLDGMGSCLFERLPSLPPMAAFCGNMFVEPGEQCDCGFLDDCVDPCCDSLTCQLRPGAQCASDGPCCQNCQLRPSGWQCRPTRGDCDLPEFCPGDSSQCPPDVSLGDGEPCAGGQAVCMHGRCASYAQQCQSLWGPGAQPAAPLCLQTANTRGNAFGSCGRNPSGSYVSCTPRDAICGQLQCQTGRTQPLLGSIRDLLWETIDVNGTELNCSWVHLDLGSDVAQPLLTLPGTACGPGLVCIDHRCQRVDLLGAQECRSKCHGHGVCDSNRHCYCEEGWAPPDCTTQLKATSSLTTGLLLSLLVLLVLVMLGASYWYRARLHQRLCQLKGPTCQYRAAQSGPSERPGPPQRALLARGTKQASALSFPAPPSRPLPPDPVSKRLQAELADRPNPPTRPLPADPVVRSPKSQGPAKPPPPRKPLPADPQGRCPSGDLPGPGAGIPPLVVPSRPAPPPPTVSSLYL
inactive: [1] 0 | [2] 0.097 | [3] 0.015 | [4] -0.047 | [5] 0.119 | [6] -0.047 | [7] -0.067 | [8] -0.047 | [9] 0.033 | [10] -0.119 | [11] 0.067 | [12] 0.003 | [13] -0.11 | [14] -0.043 | [15] -0.009 | [16] 0.079 | [18] 0.018 | [19] -0.053
active: [17] -0.355

AP2M1 (UniProt Q96CW1)
UniProt Q96CW1, sequence (Q96CW1 whole entry, looked up): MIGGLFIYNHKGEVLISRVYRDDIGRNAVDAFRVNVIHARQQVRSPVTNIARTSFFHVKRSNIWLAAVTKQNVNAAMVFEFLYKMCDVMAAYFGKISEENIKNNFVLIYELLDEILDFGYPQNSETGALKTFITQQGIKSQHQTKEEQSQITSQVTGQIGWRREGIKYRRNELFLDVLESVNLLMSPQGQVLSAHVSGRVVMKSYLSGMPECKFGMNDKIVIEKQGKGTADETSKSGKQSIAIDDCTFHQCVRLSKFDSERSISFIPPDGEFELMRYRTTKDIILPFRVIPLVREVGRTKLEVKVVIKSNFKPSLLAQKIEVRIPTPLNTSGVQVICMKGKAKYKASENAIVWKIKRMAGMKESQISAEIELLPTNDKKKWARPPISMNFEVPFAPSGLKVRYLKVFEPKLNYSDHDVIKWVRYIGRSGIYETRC
inactive: [1] 0.018 | [2] -0.066 | [3] -0.04 | [4] -0.193 | [5] -0.036 | [6] -0.002 | [7] -0.09 | [8] -0.007 | [9] 0.029 | [10] 0.044 | [11] 0.042 | [12] -0.012 | [13] 0.012 | [14] 0.031 | [15] 0.048 | [16] -0.02 | [17] -0.013 | [18] -0.004 | [19] 0.02 | [20] -0.035

BLVRB (UniProt P30043)
UniProt P30043, sequence (P30043 whole entry, looked up): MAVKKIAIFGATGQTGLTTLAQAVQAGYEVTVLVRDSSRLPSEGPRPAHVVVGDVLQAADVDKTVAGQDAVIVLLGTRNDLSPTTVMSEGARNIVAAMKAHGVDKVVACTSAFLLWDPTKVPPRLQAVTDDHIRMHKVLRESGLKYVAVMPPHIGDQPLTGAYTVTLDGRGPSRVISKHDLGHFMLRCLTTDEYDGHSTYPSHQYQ
inactive: [1] 0.04 | [2] -0.006 | [3] 0.036 | [4] -0.081 | [5] 0.016 | [6] -0.085 | [7] -0.011 | [8] 0.002 | [9] -0.027 | [10] -0.012 | [11] 0.014 | [12] 0.05 | [13] 0.021 | [14] -0.109 | [15] -0.064 | [16] 0.029 | [17] 0.032 | [18] 0.074 | [19] -0.021 | [20] -0.097

ACSL5 isoform 3 (UniProt Q9ULC5)
active: [11] -0.271
inactive: [1] -0.014 | [2] -0.146 | [3] 0.11 | [4] 0.009 | [5] -0.024 | [6] 0.021 | [7] -0.076 | [8] -0.033 | [9] 0.059 | [10] -0.316 | [12] -0.01 | [13] -0.055 | [14] -0.06 | [15] 0.062 | [16] 0.012 | [17] 0.066 | [18] 0.007 | [19] 0.043 | [20] -0.018

ALG11 (UniProt Q2TAA5)
UniProt Q2TAA5, sequence (Q2TAA5 whole entry, looked up): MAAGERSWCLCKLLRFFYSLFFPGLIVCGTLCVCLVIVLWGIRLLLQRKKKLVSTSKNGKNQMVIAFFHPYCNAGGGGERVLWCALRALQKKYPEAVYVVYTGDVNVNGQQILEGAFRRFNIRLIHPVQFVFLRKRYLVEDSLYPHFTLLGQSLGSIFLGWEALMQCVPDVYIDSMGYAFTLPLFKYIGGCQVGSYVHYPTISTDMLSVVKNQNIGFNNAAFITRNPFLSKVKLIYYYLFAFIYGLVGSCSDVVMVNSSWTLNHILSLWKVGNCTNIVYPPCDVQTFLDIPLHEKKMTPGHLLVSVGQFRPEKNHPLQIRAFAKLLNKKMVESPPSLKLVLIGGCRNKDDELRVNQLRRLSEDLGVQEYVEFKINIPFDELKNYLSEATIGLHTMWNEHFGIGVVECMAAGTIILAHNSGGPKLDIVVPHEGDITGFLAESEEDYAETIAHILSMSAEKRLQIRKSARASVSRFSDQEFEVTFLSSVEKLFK
inactive: [1] 0.142 | [2] 0.007 | [3] 0.103 | [4] -0.04 | [5] 0.059 | [6] -0.129 | [7] 0.036 | [8] 0.015 | [9] 0.038 | [10] 0.029 | [11] -0.078 | [12] 0.086 | [13] 0.001 | [14] -0.037 | [15] 0.005 | [16] 0.129 | [17] -0.072 | [18] 0.028 | [19] -0.016 | [20] 0.066

ARMC10 (UniProt Q8N2F6)
UniProt Q8N2F6, sequence (Q8N2F6 whole entry, looked up): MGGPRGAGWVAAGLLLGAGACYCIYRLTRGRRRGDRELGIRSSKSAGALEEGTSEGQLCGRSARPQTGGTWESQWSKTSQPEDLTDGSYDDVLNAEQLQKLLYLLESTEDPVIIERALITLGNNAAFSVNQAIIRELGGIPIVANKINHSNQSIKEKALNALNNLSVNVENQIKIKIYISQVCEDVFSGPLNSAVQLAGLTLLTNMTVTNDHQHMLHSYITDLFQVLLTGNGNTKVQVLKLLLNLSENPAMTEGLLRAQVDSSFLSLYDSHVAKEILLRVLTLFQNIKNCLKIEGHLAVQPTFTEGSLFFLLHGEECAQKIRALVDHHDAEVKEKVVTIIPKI
inactive: [1] 0.002 | [2] -0.04 | [3] 0.016 | [4] 0.006 | [5] 0.033 | [6] -0.09 | [7] 0.065 | [8] 0.108 | [9] 0.018 | [10] 0.027 | [11] 0.046 | [12] 0.015 | [13] -0.063 | [14] -0.034 | [15] -0.125 | [16] -0.012 | [17] -0.052 | [18] -0.115 | [19] 0.001 | [20] -0.096

ACTR1B (UniProt P42025)
inactive: [1] 0 | [2] -0.009 | [3] 0.156 | [4] 0.072 | [5] 0.009 | [6] -0.167 | [7] 0.073 | [8] -0.022 | [9] 0 | [10] 0.124 | [11] -0.062 | [12] -0.221 | [13] 0.034 | [14] -0.011 | [15] 0.034 | [16] 0.083 | [17] -0.011 | [18] 0.003 | [19] 0.077 | [20] -0.001

BECN1 (UniProt Q14457)
UniProt Q14457, sequence (Q14457 whole entry, looked up): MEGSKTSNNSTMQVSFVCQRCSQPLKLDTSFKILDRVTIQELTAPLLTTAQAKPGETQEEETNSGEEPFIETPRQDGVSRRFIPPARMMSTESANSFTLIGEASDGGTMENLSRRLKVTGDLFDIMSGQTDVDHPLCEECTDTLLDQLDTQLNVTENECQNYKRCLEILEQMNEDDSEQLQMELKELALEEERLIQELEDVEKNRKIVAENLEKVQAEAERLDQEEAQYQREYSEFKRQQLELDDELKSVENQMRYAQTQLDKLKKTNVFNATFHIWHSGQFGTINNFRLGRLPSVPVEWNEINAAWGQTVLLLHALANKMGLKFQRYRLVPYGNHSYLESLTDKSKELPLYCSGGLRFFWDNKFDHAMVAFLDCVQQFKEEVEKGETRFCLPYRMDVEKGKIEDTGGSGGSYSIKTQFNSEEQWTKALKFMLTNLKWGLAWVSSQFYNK
active: [5] 0.283
inactive: [1] 0.141 | [2] -0.126 | [3] 0.043 | [4] 0.093 | [6] 0.138 | [7] 0.034 | [8] -0.066 | [9] -0.004 | [10] -0.019 | [11] 0.063 | [12] -0.032 | [13] 0.032 | [14] -0.025 | [15] -0.072 | [16] 0.076 | [17] -0.015 | [18] -0.038 | [19] -0.003 | [20] 0.023

ALDH2 (UniProt P05091)
UniProt P05091, sequence (P05091 whole entry, looked up): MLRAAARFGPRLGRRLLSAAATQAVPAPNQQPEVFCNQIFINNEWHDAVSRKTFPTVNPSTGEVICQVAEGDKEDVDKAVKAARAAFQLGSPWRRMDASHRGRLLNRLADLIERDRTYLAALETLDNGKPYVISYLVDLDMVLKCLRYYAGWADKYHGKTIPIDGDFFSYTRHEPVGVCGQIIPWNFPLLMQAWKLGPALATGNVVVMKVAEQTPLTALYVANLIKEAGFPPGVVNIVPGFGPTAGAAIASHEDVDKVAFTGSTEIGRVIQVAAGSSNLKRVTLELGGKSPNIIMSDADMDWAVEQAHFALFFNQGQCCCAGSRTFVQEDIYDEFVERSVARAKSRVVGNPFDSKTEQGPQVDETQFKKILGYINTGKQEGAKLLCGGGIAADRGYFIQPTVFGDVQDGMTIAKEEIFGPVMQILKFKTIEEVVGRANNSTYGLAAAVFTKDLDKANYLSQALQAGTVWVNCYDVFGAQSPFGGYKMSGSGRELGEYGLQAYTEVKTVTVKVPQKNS
inactive: [1] -0.047 | [2] -0.044 | [3] 0.051 | [4] -0.038 | [5] 0.056 | [6] -0.088 | [7] -0.039 | [8] 0.022 | [9] 0.033 | [10] -0.023 | [11] 0.009 | [12] -0.02 | [13] 0.006 | [14] -0.016 | [15] -0.034 | [16] 0.019 | [17] 0.072 | [18] 0.059 | [19] -0.005 | [20] 0.07

BUB1B isoform 3 (UniProt O60566)
inactive: [1] -0.015 | [2] -0.108 | [3] 0.013 | [4] 0.083 | [5] 0.011 | [6] -0.207 | [7] 0.119 | [8] 0.057 | [9] 0.047 | [10] -0.072 | [11] 0.03 | [12] 0.107 | [13] -0.089 | [14] -0.142 | [15] -0.13 | [16] 0.02 | [17] 0 | [18] 0.017 | [19] -0.114 | [20] 0.012

AKR1C2 (UniProt P52895)
inactive: [1] 0.005 | [2] -0.029 | [3] -0.159 | [4] 0.219 | [5] -0.076 | [6] 0.089 | [7] -0.045 | [8] 0.098 | [9] -0.036 | [10] 0.077 | [11] 0.103 | [12] -0.111 | [13] 0.029 | [14] -0.057 | [15] -0.012 | [16] 0.028 | [17] -0.07 | [18] 0.223 | [19] 0.271 | [20] -0.06

B4GALT1 (UniProt P15291)
UniProt P15291, sequence (P15291 whole entry, looked up): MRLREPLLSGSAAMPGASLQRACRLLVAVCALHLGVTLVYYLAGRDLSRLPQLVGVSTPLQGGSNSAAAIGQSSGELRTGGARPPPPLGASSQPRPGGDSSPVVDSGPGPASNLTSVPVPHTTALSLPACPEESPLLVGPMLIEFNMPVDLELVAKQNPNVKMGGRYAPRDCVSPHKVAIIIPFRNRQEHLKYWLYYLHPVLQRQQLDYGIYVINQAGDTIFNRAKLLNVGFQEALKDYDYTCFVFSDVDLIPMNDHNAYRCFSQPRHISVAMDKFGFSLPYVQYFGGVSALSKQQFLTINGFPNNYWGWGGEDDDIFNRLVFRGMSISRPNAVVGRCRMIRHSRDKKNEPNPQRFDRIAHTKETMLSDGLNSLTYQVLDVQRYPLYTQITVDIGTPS
active: [2] -0.479
inactive: [1] -0.007 | [3] -0.031 | [4] -0.124 | [5] 0.035 | [6] 0.161 | [7] 0.014 | [8] 0.049 | [9] 0.071 | [10] -0.066 | [11] -0.062 | [12] 0.009 | [13] 0.066 | [14] -0.025 | [15] -0.083 | [16] 0.021 | [17] -0.005 | [18] 0.04 | [19] 0.153 | [20] 0.029
